From PubChem BioAssay
Records with an inconclusive call do not appear. Activity calls are given as the source filed them.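 Rule for the calls, unless noted: active = normalized viability below 100% at a tested concentration; inactive = the rest.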

Tests used:
[1] = viability loss in pontine glioma line – cell-based, SU-DIPG-XVII, MIPE5.0, CellTiter-Glo, qHTS, dose response (AID 1347060; cut-off not given, nearly all actives have AC50 up to about 26 µM;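 note: cells exposed to compound for 48 hours before viability readout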); conditions: CellTiter-Glo ATP luminescence
[2] = viability loss in pontine glioma line – cell-based, SU-DIPG-XIII, MIPE4.0, CellTiter-Glo, qHTS, dose response (AID 1347061; cut-off not given, nearly all actives have AC50 up to about 37 µM;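 note: cells exposed to compound for 48 hours before readout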); conditions: CellTiter-Glo ATP luminescence
[3] = viability loss in pontine glioma line – cell-based, JHH-DIPG-1, MIPE4.0, CellTiter-Glo, qHTS, dose response (AID 1347062; cut-off not given, nearly all actives have AC50 up to about 27 µM;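 note: cells exposed to compound for two days before readout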); conditions: JHH-DIPG-1 viability, CellTiter-Glo ATP luminescence
[4] = viability loss in pontine glioma line – cell-based, SU-DIPG-IV, MIPE4.0, CellTiter-Glo, qHTS, dose response (AID 1347063; cut-off not given, nearly all actives have AC50 up to about 30 µM;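 note: compound exposure lasted 48 hours before the viability readout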); conditions: CellTiter-Glo ATP luminescence
[5] = viability loss in pontine glioma line – cell-based, SU-DIPG-XIII, MIPE5.0, CellTiter-Glo, qHTS, dose response (AID 1347064; cut-off not given, nearly all actives have AC50 up to about 23 µM;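 note: cells exposed to compound for 48 hours before the viability read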); conditions: CellTiter-Glo ATP luminescence
[6] = viability loss in pontine glioma line – cell-based, SU-DIPG-XXV, MIPE5.0, CellTiter-Glo, qHTS, dose response (AID 1347065; cut-off not given, nearly all actives have AC50 up to about 26 µM;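 note: cells exposed to compound for 48 hours before ATP readout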); conditions: CellTiter-Glo ATP luminescence
[7] = growth inhibition of DIPG cells – cell-based, MIPE4.0 library, CellTiter-Glo luminescence, qHTS (AID 1347066; cut-off not given, nearly all actives have AC50 up to about 30 µM;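 note: cells exposed to compound for 48 hours before readout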); conditions: SU-DIPG-VI viability, CellTiter-Glo ATP luminescence
[8] = JHH-DIPG-1 glioma cell viability, MIPE5.0 library, CellTiter-Glo luminescence, qHTS (AID 1347067; cut-off not given, nearly all actives have AC50 up to about 26 µM;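 note: cells exposed to compound for 48 hours before readout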); conditions: JHH-DIPG-1 glioma viability, CellTiter-Glo ATP luminescence
[9] = growth inhibition of DIPG cells – cell-based, MIPE5.0 library, qHTS (AID 1347068; cut-off not given, nearly all actives have IC50 up to about 30 µM;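 note: cells exposed to compound for 48 hours before viability readout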); conditions: SU-DIPG-XXV viability
[10] = viability loss with induced miR-34 in A549 – imaging, A549 dox-inducible miR-34, nuclei and caspase counts, primary screen (AID 1347080;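 active = compounds whose cell count with miR-34 switched on is under 0.7 times the count with it off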); conditions: A549 miR-34 inducible, Hoechst nuclei count, 48 h
[11] = compounds altering HSF1 focus formation in cells – imaging, Selleck Cancer Library (AID 1347162; in the data active = plate-normalised HSF1 focus index below about 0.46); conditions: human cells, HSF1 nuclear foci imaging, at 10 µM; SSMD: measured here: HSF1 foci SSMD mean; cell count: measured here: cell number; plate-normalised HSF1 focus index: stronger effect = lower value
[12] = MELAS cybrid and Rieske KO viability enhancers – cell-based, MELAS cybrids, Rieske KO mouse fibroblasts, CellTiter-Glo, primary screen (AID 1508586;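 active = mean z-score across replicates of 1.96 or higher in either the MELAS or the Rieske mutant cell line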;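 note: z relative to plate mean and SD of compound and empty wells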); conditions: low glucose
[13] = drug combination growth inhibition, ovarian cancer – cell-based, oncology-focused library, rucaparib conditional, profiling panel (AID 1508598); conditions: patient-derived ovarian cancer cells, CellTiter-Glo viability, 144 h, stronger effect = lower value

Nc1ccc(-c2ccc3ncc4ccc(=O)n(-c5cccc(C(F)(F)F)c5)c4c3c2)cn1
AC50 [1]: 0.0934 µM (active) | AC50 [2]: 0.132 µM (active) | AC50 [3]: 0.0743 µM (active) | AC50 [4]: 0.0332 µM (active) | AC50 [5]: 0.0235 µM (active) | AC50 [6]: 0.0209 µM (active) | AC50 [7]: 0.187 µM (active) | AC50 [8]: 0.166 µM (active) | IC50 [9]: 0.235 µM (active) | fold change ([10]; stronger effect = lower value, cell number ratio, induced over uninduced): 1 (inactive) | fold change ([10]; measured here: relative caspase fold change +Dox/-Dox): 1.14 | cell count ([10]; measured here: total cells with miR-34 induction, stronger effect = lower value): 1420 | cell count ([10]; measured here: total cells without miR-34 induction): 1410 | SSMD [11]: 2.81 | cell count [11]: 6780 | plate-normalised HSF1 focus index [11]: 1.15 (inactive) | z-score ([12]; MELAS cybrid survival, CellTiter-Glo 48 h, stronger effect = higher value): 3.27 (active) | z-score ([12]; Rieske KO mouse fibroblast survival, CellTiter-Glo 72 h): -0.678 | viability ([13]; at 0.000305 µM, OCI-C5x cells, with rucaparib 10 µM, 100% = cells with rucaparib alone): 117% (inactive) | viability ([13]; at 0.000305 µM, OCI-C5x cells, without rucaparib): 112% (inactive) | viability ([13]; at 0.000305 µM, OCI-P5x cells, with rucaparib 20 µM, 100% = cells with rucaparib alone): 87.4% (active) | viability ([13]; at 0.000305 µM, OCI-P5x cells, without rucaparib): 87.8% (active) | viability ([13]; at 0.00122 µM, OCI-C5x cells, with rucaparib 10 µM, 100% = cells with rucaparib alone): 107% (inactive) | viability ([13]; at 0.00122 µM, OCI-C5x cells, without rucaparib): 119% (inactive) | viability ([13]; at 0.00122 µM, OCI-P5x cells, with rucaparib 20 µM, 100% = cells with rucaparib alone): 89.2% (active) | viability ([13]; at 0.00122 µM, OCI-P5x cells, without rucaparib): 90.5% (active) | viability ([13]; at 0.00488 µM, OCI-C5x cells, with rucaparib 10 µM, 100% = cells with rucaparib alone): 118% (inactive) | viability ([13]; at 0.00488 µM, OCI-C5x cells, without rucaparib): 83.6% (active) | viability ([13]; at 0.00488 µM, OCI-P5x cells, with rucaparib 20 µM, 100% = cells with rucaparib alone): 79.7% (active) | viability ([13]; at 0.00488 µM, OCI-P5x cells, without rucaparib): 60.8% (active) | viability ([13]; at 0.0195 µM, OCI-C5x cells, with rucaparib 10 µM, 100% = cells with rucaparib alone): 113% (inactive) | viability ([13]; at 0.0195 µM, OCI-C5x cells, without rucaparib): 72% (active) | viability ([13]; at 0.0195 µM, OCI-P5x cells, with rucaparib 20 µM, 100% = cells with rucaparib alone): 70.7% (active) | viability ([13]; at 0.0195 µM, OCI-P5x cells, without rucaparib): 49.8% (active) | viability ([13]; at 0.0781 µM, OCI-C5x cells, with rucaparib 10 µM, 100% = cells with rucaparib alone): 109% (inactive) | viability ([13]; at 0.0781 µM, OCI-C5x cells, without rucaparib): 92.2% (active) | viability ([13]; at 0.0781 µM, OCI-P5x cells, with rucaparib 20 µM, 100% = cells with rucaparib alone): 77.9% (active) | viability ([13]; at 0.0781 µM, OCI-P5x cells, without rucaparib): 63.5% (active)
